From PubChem BioAssay (Tox21)
Values without a mark were called inactive. Inconclusive results are not listed. Where a call stands in place of a potency, no number is given. Calls of active or inactive are those of the source. Unless noted, the call rests on the fitted dose curve; in most records, active means well fitted curve in the direction sought with a large enough effect in the repeat runs; inconclusive means weak or mixed curves; inactive means no such curve, though single readings can be large; an effect the other way counts as inactive or inconclusive.

Columns and labels:
[1] = qHTS assay to identify small molecule agonists of the estrogen receptor alpha (ER-alpha) signaling pathway in the presence of an antagonist - cell viability counter screen (AID 1259386);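 further: cells exposed to compounds for 22 h at 37 °C before the viability read; nearly all actives have a fitted effect of over 30% in size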; further: potency means the concentration at half of the fitted maximal effect
How it was run: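 Viability counter screen using VM7Luc4E2 (full-length ER-alpha, four ERE-luciferase). The cells were treated with compounds alongside ICI-182,780 10.0nM for 22hr, and live-cell protease fluorescence was quantified with CellTiter-Fluor.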

[2] = target: Progesterone receptor (Homo sapiens) (UniProt P06401); experiment: qHTS assay to identify small molecule agonists of the progesterone receptor (PR) signaling pathway (AID 1346784; calls by dose curve; further: nearly all actives have a fitted effect of over 30% in size)
How it was run: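 Using charcoal-stripped serum (2%) to limit endogenous steroids, PR-UAS-bla HEK 293T cells received compounds for 16 hr at 37C after 6 hr plating; beta-lactamase FRET fluorescence was recorded following 2 hr substrate loading at room temperature.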

[3] = target: Progesterone receptor (Homo sapiens) (UniProt P06401); experiment: qHTS assay to identify small molecule antagonists of the progesterone receptor (PR) signaling pathway (AID 1346795; active means well fitted inhibition curve with a large enough effect in the signal ratio in the repeat runs, not every such curve was filed as active; the % refers to the signal ratio; further: potency means the concentration at half of the fitted maximal effect)
How it was run: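 Inhibition of R5020-induced (1 nM final) beta-lactamase reporter signal in PR-UAS-bla HEK293T cells was scored by FRET fluorescence after overnight (16 hr) compound treatment.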

[4] = qHTS assay to identify small molecule antagonists of the progesterone receptor (PR) signaling pathway - cell viability counter screen (AID 1346798); further: series mostly up to about 92 µM; nearly all actives have a fitted effect of over 50% in size
How it was run: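 ATP content as viability readout: CellTiter-Glo luminescence, 30 min room temperature, in PR-UAS-bla HEK293T cells after 16 hr compound/R5020 treatment at 37C and 5% CO2.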

[5] = qHTS assay to identify small molecule agonists of the progesterone receptor (PR) signaling pathway - cell viability counter screen (AID 1346799; calls by dose curve; further: nearly all actives have a fitted effect of over 45% in size)
How it was run: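 Cytotoxicity in PR-bla HEK293T cells: 16 h compound, 37C; CellTiter-Glo added post-FRET read; luminescence after 30 min RT.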

[6] = qHTS assay to identify small molecule antagonists of the TGF-beta/Smad signaling pathway - cell viability counter screen (AID 1346824); further: nearly all actives have a fitted effect of over 50% in size
How it was run: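 SBE-bla HEK 293T cells, incubated overnight, then compound plus 0.25 ng/mL TGF-beta1 (stock added) for 5 hr at 37 C. Viability was read in the same wells by CellTiter-Glo luminescence after 30 min at room temperature.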

[7] = qHTS assay to identify small molecule agonists of the TGF-beta/Smad signaling pathway - cell viability counter screen (AID 1346829); further: top concentration of the series differs between compounds; nearly all actives have a fitted effect of over 45% in size
How it was run: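 Tox21 qHTS format: SBE-bla HEK 293T cells treated with DMSO-dissolved compounds for 5 hr; CellTiter-Glo luminescence after 30 min at room temperature.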

[8] = qHTS assay to identify small molecule agonists of the TGF-beta/Smad signaling pathway (AID 1346859; active means well fitted activation curve with a large enough effect in the signal ratio in the repeat runs, not every such curve was filed as active; the % refers to the signal ratio; further: series mostly up to about 77 µM)
How it was run: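 Stable Smad binding element-beta-lactamase HEK 293T cells; 5 hr compound exposure at 37 C under 5% CO2; 2 hr room-temperature substrate step; fluorescence excited at 405 nm, collected at 460 nm and 530 nm.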

[9] = target: Thyrotropin-releasing hormone receptor (Homo sapiens) (UniProt P34981); experiment: qHTS assay to identify small molecule antagonists of the thyrotropin-releasing hormone receptor (TRHR) signaling pathway (AID 1346877; active means well fitted inhibition curve with a large enough effect in the repeat runs, not every such curve was filed as active; further: series mostly up to about 51 µM)
How it was run: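 Following an 18 h incubation at 37 °C and a 2 h calcium dye load, TRHR-HEK293 cells were exposed to compound (5 min, room temperature) and challenged with TRH, 1 nM final.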

[10] = target: Thyrotropin-releasing hormone receptor (Homo sapiens) (UniProt P34981); experiment: qHTS assay to identify small molecule agonists of the thyrotropin-releasing hormone receptor (TRHR) signaling pathway (AID 1346891; calls by dose curve;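 further: HEK293 cells expressing TRHR with calcium dye readout; series mostly up to about 58 µM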)
How it was run: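 In 1536-format, 1500 TRHR-Hek293 cells per well grew 18 h, took up calcium dye for 2 h at 37 °C, received compound, and were read kinetically; 15-point titrations, triplicates.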

[11] = Caspase-3/7 induction in HepG2 cells by small molecules, qHTS assay (AID 1346978); further: nearly all actives have a fitted effect of over 15% in size
How it was run: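 Wild-type HepG2 cells, 2,000/well, settled 5 hr at 37 C and 5% CO2, then compound-treated for 17 hr; caspase-3/7 activity read by luminescent Caspase-Glo 3/7 after 30 min at room temperature.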

[12] = Caspase-3/7 induction in CHO-K1 cells by small molecules, qHTS cell viability counter screen (AID 1346979); further: nearly all actives have a fitted effect of over 35% in size; further: potency means the concentration at half of the fitted maximal effect
How it was run: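 To flag cytotoxic compounds, treated CHO-K1 wild-type cells were given CellTiter-Fluor at 16hr and read fluorescently after 1hr at 37C; the caspase-3/7 luminescence was measured in these same wells.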

[13] = Caspase-3/7 induction in CHO-K1 cells by small molecules, qHTS assay (AID 1346980); further: nearly all actives have a fitted effect of over 15% in size
How it was run: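 Wild-type CHO-K1 cells exposed to compounds for 17hr at 37 C, 5% CO2. Caspase-3/7 activity then measured by Caspase-Glo 3/7 luminescence after 30min at room temperature.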

[14] = Caspase-3/7 induction in HepG2 cells by small molecules, qHTS cell viability counter screen (AID 1346981); further: series mostly up to about 92 µM; nearly all actives have a fitted effect of over 30% in size
How it was run: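 Viability determined by CellTiter-Fluor fluorescence in HepG2 wells also used for the luminescent Caspase-Glo 3/7 read. Compounds were present for 16 hr at 37 C, 5% CO2 before reagent addition.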

[15] = target: Nuclear receptor subfamily 1 group I member 2 (Homo sapiens) (UniProt O75469); experiment: Human pregnane X receptor (PXR) small molecule agonists, qHTS assay (AID 1346982); further: nearly all actives have a fitted effect of over 35% in size; further: potency means the concentration at half of the fitted maximal effect
How it was run: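 Compound-induced hPXR transactivation of a CYP3A4 luciferase reporter was scored in HepG2 PXR-Luc cells over 24 hr at 37 C, 5% CO2, by luminescence.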

[16] = target: Nuclear receptor subfamily 1 group I member 2 (Rattus norvegicus) (UniProt Q9R1A7); experiment: Rat pregnane X receptor (rPXR) activation by small molecules, qHTS assay (AID 1346983); settings: rPXR luciferase reporter cells, One-Glo luminescence, 24 h; max activation: hits give high values; further: nearly all actives have a fitted effect of over 20% in size
How it was run: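 Cell-based rPXR activation assay: rPXR cells, 2,000 per well, rested 5hr at 37 C, then exposed to compounds in DMSO for 24 hr at 37 C. Luciferase activity read by One-Glo luminescence after 30 min at room temperature.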

[17] = target: Nuclear receptor subfamily 1 group I member 2 (Homo sapiens) (UniProt O75469); experiment: CYP3A4 induction through human pregnane X receptor (PXR) by small molecules, qHTS assay (AID 1346984); further: nearly all actives have a fitted effect of over 40% in size
How it was run: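 Readings come from a luciferase reporter: DPX-2 cells, which are HepG2 cotransfected with PXR and a CYP3A4-promoter construct, were exposed to test compounds for 24 h at 37C before One-Glo detection.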

[18] = target: Nuclear receptor subfamily 1 group I member 2 (Homo sapiens) (UniProt O75469); experiment: Human pregnane X receptor (PXR) activation by small molecules, qHTS assay (AID 1346985); further: nearly all actives have a fitted effect of over 40% in size; further: potency means the concentration at half of the fitted maximal effect
How it was run: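 DPX-2 cells (HepG2 co-transfected with a PXR response element and a CYP3A4-promoter luciferase construct) were seeded at 2,000 per well, rested 5 hr at 37C, then exposed to DMSO-dissolved compounds for 24 hr. Activation was read as luciferase luminescence.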

[19] = Human pregnane X receptor (PXR) small molecule agonists, qHTS cell viability counter screen (AID 1346977); further: nearly all actives have a fitted effect of over 50% in size
How it was run: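 Readout is CellTiter-Fluor fluorescence from PXR-Luc HepG2 cells. Plated cells rested 5hr, then were treated with compounds for 24hr at 37C and 5% CO2, with reagent present during the last hour.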

[20] = target: Acetylcholinesterase (Homo sapiens) (UniProt P22303); experiment: Acetylcholinesterase (AChE) small molecule antagonists: colormetric cell-based qHTS assay (AID 1347395; calls by dose curve; further: nearly all actives have a fitted effect of over 30% in size; further: potency means the concentration at half of the fitted maximal effect)
How it was run: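 Neuroblastoma line SH-SY5Y supplied the enzyme; cells were preincubated with compound for 30 min at 37 C and 5% CO2. Acetylthiocholine with DTNB was then added for 90 min at 37 C, and thiocholine was measured by colour.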

Sequence of Nuclear receptor subfamily 1 group I member 2 (Rattus norvegicus) (Q9R1A7 whole entry, looked up): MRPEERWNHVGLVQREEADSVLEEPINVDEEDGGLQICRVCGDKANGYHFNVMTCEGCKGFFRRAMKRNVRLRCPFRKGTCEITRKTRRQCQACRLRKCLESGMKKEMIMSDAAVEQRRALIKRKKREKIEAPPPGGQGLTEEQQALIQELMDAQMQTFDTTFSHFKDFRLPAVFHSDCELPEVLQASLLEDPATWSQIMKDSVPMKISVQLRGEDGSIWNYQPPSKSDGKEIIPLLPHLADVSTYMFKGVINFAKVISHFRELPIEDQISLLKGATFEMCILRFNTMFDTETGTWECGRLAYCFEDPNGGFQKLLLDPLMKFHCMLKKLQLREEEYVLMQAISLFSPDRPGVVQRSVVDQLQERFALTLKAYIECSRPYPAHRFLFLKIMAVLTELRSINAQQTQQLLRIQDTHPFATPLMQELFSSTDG
Sequence of Acetylcholinesterase (Homo sapiens) (P22303 whole entry, looked up): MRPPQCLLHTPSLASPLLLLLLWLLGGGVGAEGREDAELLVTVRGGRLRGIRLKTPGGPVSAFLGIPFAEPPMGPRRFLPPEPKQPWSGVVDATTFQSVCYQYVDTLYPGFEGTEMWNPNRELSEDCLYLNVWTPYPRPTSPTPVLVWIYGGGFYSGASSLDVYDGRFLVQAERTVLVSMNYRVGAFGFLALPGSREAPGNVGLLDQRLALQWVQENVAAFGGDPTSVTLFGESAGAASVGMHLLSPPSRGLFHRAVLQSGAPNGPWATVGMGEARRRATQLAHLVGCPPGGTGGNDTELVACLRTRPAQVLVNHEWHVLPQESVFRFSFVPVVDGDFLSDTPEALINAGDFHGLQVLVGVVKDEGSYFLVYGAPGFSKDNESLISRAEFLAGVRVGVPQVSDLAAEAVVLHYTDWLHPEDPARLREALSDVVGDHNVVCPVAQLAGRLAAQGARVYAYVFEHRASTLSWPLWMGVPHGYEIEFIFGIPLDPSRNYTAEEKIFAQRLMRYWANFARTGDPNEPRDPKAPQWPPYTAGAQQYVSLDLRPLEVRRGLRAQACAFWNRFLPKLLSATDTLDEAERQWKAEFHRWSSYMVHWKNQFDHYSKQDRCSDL
Sequence of Progesterone receptor (Homo sapiens) (P06401 whole entry, looked up): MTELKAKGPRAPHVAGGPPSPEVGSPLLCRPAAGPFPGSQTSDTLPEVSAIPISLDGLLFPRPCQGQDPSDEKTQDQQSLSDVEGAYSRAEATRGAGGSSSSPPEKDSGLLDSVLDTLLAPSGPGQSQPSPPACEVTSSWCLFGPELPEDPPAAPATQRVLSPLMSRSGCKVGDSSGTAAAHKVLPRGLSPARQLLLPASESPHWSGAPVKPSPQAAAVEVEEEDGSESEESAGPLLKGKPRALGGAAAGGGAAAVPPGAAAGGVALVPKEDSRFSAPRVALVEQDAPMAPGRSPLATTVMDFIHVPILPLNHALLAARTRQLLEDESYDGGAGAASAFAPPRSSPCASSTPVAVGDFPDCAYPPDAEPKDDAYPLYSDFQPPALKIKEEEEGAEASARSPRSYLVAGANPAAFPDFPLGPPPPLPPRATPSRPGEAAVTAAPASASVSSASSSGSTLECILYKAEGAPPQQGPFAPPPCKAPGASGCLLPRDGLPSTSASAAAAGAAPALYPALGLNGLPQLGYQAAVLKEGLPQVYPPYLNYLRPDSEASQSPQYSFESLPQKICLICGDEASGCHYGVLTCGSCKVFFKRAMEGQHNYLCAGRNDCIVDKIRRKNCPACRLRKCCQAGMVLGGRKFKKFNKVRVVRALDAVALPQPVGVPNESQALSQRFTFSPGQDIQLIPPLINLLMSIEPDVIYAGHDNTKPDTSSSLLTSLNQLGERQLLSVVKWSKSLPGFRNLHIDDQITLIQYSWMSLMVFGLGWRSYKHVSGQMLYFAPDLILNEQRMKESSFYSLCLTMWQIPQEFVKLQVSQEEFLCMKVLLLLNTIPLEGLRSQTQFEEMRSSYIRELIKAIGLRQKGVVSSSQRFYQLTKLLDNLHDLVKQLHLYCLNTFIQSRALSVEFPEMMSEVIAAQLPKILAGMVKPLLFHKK
Sequence of Thyrotropin-releasing hormone receptor (Homo sapiens) (P34981 whole entry, looked up): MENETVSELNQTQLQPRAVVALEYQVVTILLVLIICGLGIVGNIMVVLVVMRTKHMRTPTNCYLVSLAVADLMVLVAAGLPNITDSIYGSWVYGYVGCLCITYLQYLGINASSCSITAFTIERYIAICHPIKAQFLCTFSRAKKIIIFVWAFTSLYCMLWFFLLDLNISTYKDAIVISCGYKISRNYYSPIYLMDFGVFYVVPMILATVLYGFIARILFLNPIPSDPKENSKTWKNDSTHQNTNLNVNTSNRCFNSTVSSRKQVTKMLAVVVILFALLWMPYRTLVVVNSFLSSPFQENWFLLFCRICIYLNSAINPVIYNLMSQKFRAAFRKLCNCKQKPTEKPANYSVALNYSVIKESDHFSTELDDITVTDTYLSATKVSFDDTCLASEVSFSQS
Sequence of Nuclear receptor subfamily 1 group I member 2 (Homo sapiens) (O75469 whole entry, looked up): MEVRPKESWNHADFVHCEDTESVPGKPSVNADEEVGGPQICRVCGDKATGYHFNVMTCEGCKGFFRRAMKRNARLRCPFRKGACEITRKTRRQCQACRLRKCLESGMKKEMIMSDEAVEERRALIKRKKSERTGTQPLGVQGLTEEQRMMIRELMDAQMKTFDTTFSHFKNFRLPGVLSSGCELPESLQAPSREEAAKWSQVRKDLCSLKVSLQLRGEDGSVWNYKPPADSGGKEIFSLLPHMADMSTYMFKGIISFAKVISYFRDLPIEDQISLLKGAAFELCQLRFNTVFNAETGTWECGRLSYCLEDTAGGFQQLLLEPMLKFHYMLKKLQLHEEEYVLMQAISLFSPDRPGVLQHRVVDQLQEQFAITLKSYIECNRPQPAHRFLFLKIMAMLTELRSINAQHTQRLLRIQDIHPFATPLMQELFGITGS

Row | SMILES | Potency [1] | Potency [2] | Potency [3] | Potency [4] | Potency [5] | Potency [6] | outcome [7] | outcome [8] | outcome [9] | outcome [10] | Potency [11] | Potency [12] | Potency [13] | Potency [14] | Potency [15] | max activation [16] [%] | Potency [17] | Potency [18] | Potency [19] | Potency [20]
1 | CCC1(c2ccccc2)C(=O)NC(=O)NC1=O | inactive | inactive | inactive | inactive | inactive | inactive | inactive | inactive | inactive | inactive | inactive | inactive | inactive | inactive | inactive | -0.894 | inactive | inactive |  | 
2 | Cc1cccc(C#N)c1 | inactive | inactive | inactive | inactive | inactive |  | inactive | inactive | inactive | inactive | inactive | inactive | inactive | inactive | inactive |  |  |  | inactive | 
3 | CCC(=O)C(CCN(C)C)(c1ccccc1)c1ccccc1 | inactive | inactive | inactive | inactive | inactive | inactive | inactive | inactive | inactive | inactive | inactive | inactive | inactive | inactive | 16.8 µM (active) |  |  |  |  | 
4 | CC(C)(C)OC(=O)c1ncn2c1[C@@H]1CCCN1C(=O)c1c(Br)cccc1-2 | inactive | inactive | inactive | inactive | inactive | inactive | inactive |  | inactive | inactive | inactive | inactive | inactive | inactive | 13.3 µM (active) | -1.76 |  | 15.8 µM (active) | inactive | inactive
5 | CNC(=O)Oc1c(C(C)(C)C)cc(C)cc1C(C)(C)C | inactive | inactive | inactive | inactive | inactive |  | inactive | inactive | inactive | inactive | inactive | inactive | inactive | inactive | inactive |  |  |  | inactive | inactive
6 | C[N+](=O)[O-] | inactive | inactive | inactive | inactive | inactive | inactive | inactive | inactive | inactive | inactive | inactive | inactive | inactive | inactive | inactive |  |  |  |  | 
7 | CC(C=O)Cc1ccc2c(c1)OCO2 (stereo unspecified) | inactive | inactive | inactive | inactive | inactive | inactive | inactive | inactive |  |  | inactive | inactive | inactive | inactive |  |  |  |  |  | inactive
8 | O=C(O)c1ccc2[nH]cc(CCCCN3CC=C(c4ccccc4)CC3)c2c1 | inactive | inactive | inactive | inactive | inactive | inactive | inactive | inactive |  |  | inactive | inactive | inactive | inactive | inactive | -0.864 | inactive | inactive | inactive | inactive
9 | COC(=O)c1ccccc1S(=O)(=O)NC(=O)Nc1nc(C)cc(C)n1 | inactive | inactive | inactive | inactive | inactive |  | inactive | inactive | inactive | inactive | inactive | inactive | inactive | inactive | inactive |  |  |  | inactive | 
10 | N#CC(O)c1ccccc1 (stereo unspecified) | inactive | inactive | inactive | inactive | inactive | inactive | inactive | inactive | inactive | inactive |  |  | inactive |  |  |  |  |  |  | inactive
11 | CC(C(=O)c1ccccc1)N(C)C (stereo unspecified) | inactive | inactive | inactive | inactive | inactive | inactive | inactive | inactive |  |  | inactive | inactive | inactive | inactive | inactive |  |  |  | inactive | inactive
12 | COC(=O)C1=CCCN(C)C1 | inactive | inactive | inactive | inactive | inactive | inactive | inactive | inactive |  |  | inactive | inactive | inactive | inactive | inactive |  |  |  | inactive | inactive
13 | Nc1c(Br)cc([N+](=O)[O-])cc1[N+](=O)[O-] | 31 µM (active) | inactive | 27.6 µM (active) | inactive | inactive | inactive | inactive | inactive | inactive | inactive | inactive | 55.1 µM (active) | inactive |  | 55.1 µM (active) |  |  |  |  | 36 µM (active)
14 | CCC(Cl)[N+](=O)[O-] (stereo unspecified) | inactive | inactive | inactive | inactive | inactive | inactive | inactive | inactive | inactive | inactive |  | inactive | inactive | inactive | inactive |  |  |  |  | inactive
15 | O=[N+]([O-])c1cccc2cccnc12 | inactive | inactive | inactive | inactive | inactive |  | inactive | inactive | inactive | inactive | inactive | inactive | inactive | inactive | 35.3 µM (active) |  |  |  | inactive | inactive
16 | C=C(C)[C@@H]1CC=C(C=O)CC1 | inactive | inactive | inactive | inactive | inactive | inactive | inactive | inactive |  |  | inactive |  | inactive | inactive |  |  |  |  | inactive | 
17 | NC(=O)c1cc([N+](=O)[O-])cc([N+](=O)[O-])c1 | inactive | inactive | inactive | inactive | inactive | inactive | inactive | inactive | inactive | inactive | inactive | inactive | inactive | inactive | inactive | -0.752 | inactive | inactive |  | 
